From PubChem
Compounds with a hit are over-represented: about 4% of the library has one in this group of screens.
GDH-TPI counter-1 = inhibits GDH-TPI coupling enzymes, artifact for Mtb FBA screen | GDH-TPI coupled enzyme counterscreen, NADH absorbance | inhibition, % at 4.8 µM | 360,000 compounds, 1.2% hits; in the data active = inhibition above about 30%;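 note: 0% = DMSO wells and 100% = wells lacking the enzyme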
MazEF act = activators of E. coli MazEF toxin-antitoxin RNase. P0AE70. FAM/BHQ RNA-DNA oligo cleavage fluorescence, 5 h. activation, % at 20 µM. 350,000 compounds, 0.32% hits. AID 504720; in the data active = activation above about 50%
Target sequence (P0AE70 whole entry, looked up): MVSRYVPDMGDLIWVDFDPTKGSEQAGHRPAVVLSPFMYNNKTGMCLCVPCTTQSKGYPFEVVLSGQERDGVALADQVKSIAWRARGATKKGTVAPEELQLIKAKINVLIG
CCHFV vOTU inh = blocks the CCHF virus ovarian tumor domain protease. 370,000 compounds, 0.55% hits. AID 651958. inhibition, % at 11.5 µM. CCHFV vOTU protease, Pep-AMC fluorescence; in the data active = inhibition above about 30%; note: 0% = vehicle wells with enzyme and 100% = no enzyme wells
FBA Mtb inh = inhibitors of M. tuberculosis fructose-bisphosphate aldolase | P9WQA3 | purified M. tuberculosis FBA, fluorescence read-out | inhibition, % at 1 µM | 360,000 compounds, 2.3% hits;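 note: 0% = vehicle and 100% = reference inhibitor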
Target sequence (P9WQA3 whole entry, looked up): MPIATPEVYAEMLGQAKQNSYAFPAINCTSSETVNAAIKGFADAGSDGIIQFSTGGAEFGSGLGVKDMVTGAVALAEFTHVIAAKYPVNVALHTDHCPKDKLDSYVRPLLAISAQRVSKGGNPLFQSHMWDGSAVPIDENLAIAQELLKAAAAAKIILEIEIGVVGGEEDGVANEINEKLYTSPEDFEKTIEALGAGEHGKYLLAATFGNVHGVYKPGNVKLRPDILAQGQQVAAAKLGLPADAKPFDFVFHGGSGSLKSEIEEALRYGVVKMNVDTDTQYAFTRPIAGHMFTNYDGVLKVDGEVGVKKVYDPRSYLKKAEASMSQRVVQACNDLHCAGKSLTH
Mtb betalactam = beta-lactam sensitization of Mtb H37Rv | M. tuberculosis H37Rv growth with meropenem, percent inhibition | inhibition, % at 25 µM | AID 434955 | 330,000 compounds, 0.27% hits; call rule not given here;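 note: growth measured after seven days incubation then overnight dye step; 0% = bacteria only wells and 100% = bacteria with antibiotic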
Mtb FBA confirm = confirmation of M. tuberculosis fructose-bisphosphate aldolase inhibitors. shares compounds with FBA Mtb inh. purified M. tuberculosis FBA, fluorescence read-out. inhibition, % at 1 µM. 5,600 compounds, 78% hits;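 note: 0% = vehicle wells and 100% = reference inhibitor wells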
GDH-TPI counter-2 = counter-screen for M. tuberculosis FBA inhibitors: GDH-TPI coupled enzyme inhibition | shares compounds with FBA Mtb inh | 5,600 compounds, 81% hits | GDH-TPI coupled enzyme counterscreen, fluorescence | inhibition, % at 1 µM; in the data active = inhibition above about 10%
The depositor's hits bear a star; ? = inconclusive; . = not tested or not shown; + = active, no number. Cut-off read from the data, not from the text of the source, unless noted: active = inhibition above about 27%; inactive = the rest.

SMILES	GDH-TPI counter-1	MazEF act	CCHFV vOTU inh	FBA Mtb inh	Mtb betalactam	Mtb FBA confirm	GDH-TPI counter-2
CN(C)CCCNS(=O)(=O)c1ccc(N2CCC(c3ccc(Cl)cc3)=N2)cc1	.	.	-290.4	.	-10.2	.	.
CC(C)c1nc2oc3c(NCC4CCCO4)ncnc3c2c2c1COC(C)(C)C2 (stereo not given)	11.2	9.7	0.8	14.1	.	.	.
Cc1nc2nc(-c3ccco3)nn2c(C)c1Cl	10.1	2.4	-17.4	38.4*	-9.3	37.0*	34.5*
Clc1ccc(COC(Cn2ccnc2)c2ccc(Cl)cc2Cl)cc1 (stereo not given)	0.5	1.9	12.5	3.9	98.6	.	.
CCC(C)NC(=O)c1cnn2c(C)c3c(nc12)CCCC3 (stereo not given)	15.2	-1.4	-35.0	46.5*	14.0	+	+
Cc1ccc(-n2c(SCC(=O)Nc3ccc4c(c3)OCCO4)nnc2-c2ccccn2)cc1	.	.	-3.5	.	.	.	.
CCCCN1C[C@@H](COCc2ccccc2)Oc2cccc(F)c2S1(=O)=O	.	.	13.9	.	.	.	.
COc1ccc(/C=C/C(=O)C(C(N)=O)=C2SCCS2)cc1	22.9	1.6	15.5	-4.8	4.4	.	.
Nc1ccc2nc(-c3ccc(Cl)cc3)[nH]c2c1	19.4	5.5	-165.8	87.3*	0.8	168.1*	126.9*
O=C(O)CCCc1ccc2ccc3cccc4ccc1c2c34	35.3*	-14.9	2.9	55.9*	78.5	+	+
CCC(NC(=O)c1ccccc1O)c1ccccc1 (stereo not given)	-1.4	-3.0	-15.1	43.1*	-1.5	168.0*	119.5*
CC(=O)c1csc(CS(=O)(=O)c2ccccn2)n1	-4.2	3.0	-6.5	0.3	0.1	.	.
O=C(NCc1ccccc1)C1Cc2c(-c3ccc4c(c3)OCO4)ccnc2O1 (stereo not given)	4.5	.	-5.8	64.8*	.	+	+
CC(C)C[C@H](NC(=O)c1nc[nH]c1C(=O)NCC(=O)OCc1ccccc1)C(=O)OC(C)(C)C	3.5	5.4	24.3	1.3	9.4	.	.
O=C(Nc1ccc2[nH]ccc2c1)c1cc(-c2ccc(Cl)cc2)nc2ccccc12	.	.	9.4	.	.	.	.
N#Cc1cc2cc3c(cc2nc1N1CCCCC1)OCCO3	13.0	-1.8	-14.6	47.5*	46.8	55.3*	41.9*
CN(CC(=O)Nc1ccc(F)cc1)C(=O)COC(=O)c1cccc(N(C)C)c1	10.5	1.4	10.8	-3.3	9.4	.	.
O=C(c1ccccc1)N1CCC2CCN(CCc3ccccc3)CC21 (stereo not given)	.	.	23.6	.	.	.	.
CCCC[C@@H]1C(=O)N2N=C(c3ccccc3)c3ccccc3[C@H]2N2N=C(c3ccccc3)c3ccccc3[C@@H]12	.	.	6.0	.	.	.	.
CC[C@]1(c2ccc(C)cc2)C(=O)N(C(=O)OC(C)C)N1C(=O)OC(C)C	.	.	6.3	.	.	.	.
O=C(NN=Cc1ccco1)c1cccnc1	.	.	6.8	.	.	.	.
CCCCCCCCN1C(=O)N2Cc3ccc(C)cc3C2CS1(=O)=O (stereo not given)	.	.	-0.3	.	.	.	.
CCOC(=O)CCc1c(C)c2ccc(OC(C)C(=O)OCC)c(C)c2oc1=O (stereo not given)	20.6	-5.9	-17.0	51.2*	99.5	54.6*	44.2*
O=C1c2cccc3cc([N+](=O)[O-])cc(c23)C(=O)N1CCN1CCCC1	10.0	-30.6	9.4	-0.1	.	.	.
O=[N+]([O-])c1ccccc1S(=O)(=O)Nc1cccc(-c2ccc(N3CCOCC3)nn2)c1	9.1	4.1	6.9	0.1	-11.4	.	.
SMILES	GDH-TPI counter-1	MazEF act	CCHFV vOTU inh	FBA Mtb inh	Mtb betalactam	Mtb FBA confirm	GDH-TPI counter-2
COc1ccc(CCNC(=O)CS(=O)(=O)c2cn(CC(=O)N3CCOCC3)c3ccccc23)cc1OC	7.7	-3.2	-2.7	0.3	-5.8	.	.
COc1ccc(Br)cc1CNC(=O)c1ccc2c(c1)N(C)CCS2	3.9	-6.0	-31.0	49.9*	-2.6	+	152.4*
CCOC(=O)N1C/C(=C\c2ccccc2)C(=O)/C(=C/c2ccccc2)C1	15.0	2.5	-11.1	0.0	.	.	.
Cc1onc(-c2ccccc2)c1C(=O)Nc1nnc(-c2ccncc2)s1	56.7*	1.2	3.9	45.9*	96.0	66.8*	55.3*
COc1ccc(CCNC(=O)COC(=O)c2ccc(C)s2)cc1	-2.9	3.2	4.9	1.6	-2.3	.	.
COc1cccc2c3c(c(C)nc12)CC(C)O3 (stereo not given)	4.3	4.5	-30.9	39.6*	-5.7	106.3*	75.0*
Cc1oc(C(=O)O)cc1COc1ccc2c3c(c(=O)oc2c1)CCC3	26.6	0.7	-16.1	38.1*	0.3	55.3*	44.1*
O=c1oc2ccccc2cc1-c1cn2cccnc2n1	45.5*	5.4	-37.8	29.4*	-0.7	+	196.4*
CCCCN1CN2Cc3cc(F)ccc3C2CS1(=O)=O (stereo not given)	.	.	-7.1	.	.	.	.
CS(=O)(=O)Nc1ccccc1-c1cccc2nccn12	-0.9	.	-25.3	39.6*	.	57.8*	39.0*
CCCCCCCCNS(=O)(=O)/C=C/c1ccc(OC)cc1CNC(=O)OC(C)(C)C	.	.	21.9	.	.	.	.
Nc1cc(Cl)ccc1C(=O)OCC(=O)NCC1CCCO1 (stereo not given)	15.3	-0.8	-56.1	52.6*	-2.9	106.4*	74.3*
CC(C)OCCCNC1=C(Cl)C(=O)c2ccccc2C1=O	1.5	6.8	14.0	-4.2	-5.2	.	.
C/C(=N/NC(=O)CCC(=O)Nc1ccc(Br)cc1)c1ccc(Br)cc1	11.0	-31.7	-12.3	2.3	-5.7	.	.
N#CCc1nc(-c2cc3ccccc3oc2=O)cs1	11.6	11.1	-24.1	76.5*	-3.4	196.7*	154.9*
CCOc1ccc(C(C(=O)NCC2CCCO2)N(C(=O)c2snc(C(N)=O)c2N)c2ccccc2F)cc1 (stereo not given)	12.7	9.3	-19.3	52.7*	1.1	61.7*	50.5*
COc1ccc(OCc2ccc(/C=N\NC(=O)c3sccc3C)o2)cc1	18.9	-4.0	12.4	3.1	4.8	.	.
CCCC(=O)OC[C@H]1CN(C2CCCC2)S(=O)(=O)c2c(Oc3ccc(F)cc3OC)cccc2O1	.	.	8.8	.	.	.	.
CN1CCSc2ccc(C(=O)Nc3ccc(Cl)cc3)cc21	12.6	3.5	-12.1	33.2*	1.1	12.9	3.4
CC(=O)Nc1cccc(-c2cn3ccc(C)cc3n2)c1	11.9	-0.7	-17.1	49.7*	5.6	+	+
Cc1ccc(NC(=O)c2ccccc2F)nc1	3.4	-17.7	-33.0	33.2*	-2.5	95.7*	78.1*
COc1ccc2oc(C(=O)OCC(=O)N3CCC(C)CC3)c(C)c2c1	12.4	6.3	-12.8	44.3*	?	9.2	0.8
CN(C)C(=O)c1cn(-c2ccccc2)nc1-c1cc2ccccc2o1	4.4	-0.9	3.7	17.6	4.5	.	.
CCOc1c2ccc(C(=O)NCc3cc(C(F)(F)F)cc(C(F)(F)F)c3)cc2nn1CCOC	4.9	3.5	-15.4	43.1*	14.4	104.6*	64.3*
COC(=O)CC(=O)CSc1nc2c(cc1C#N)CCCCC2	15.6	-0.7	-24.8	39.1*	8.7	140.7*	97.8*
